The target in the assay is PARP1 L713F-nLuc biosensor (HCT116) (UniProt P09874). Description: PARP1 L713F-nLuc/akaLuc ratio relative to DMSO control (biosensor stabilization) (fold change); higher = more PARP1 biosensor stabilization (target engagement / stabilizer), active = hit call of the paper. The settings on record: 24 h.
[1] abbreviates: stock concentration (mM; final µM = stock mM x 1): 2.
The mark [2] stands for this setting: stock concentration (mM; final µM = stock mM x 1): 10.

Structures can show the parent of a compound that is named as a salt. Unmarked numbers belong to inactive results.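 How the source made its calls: active = log2 fold change beyond 2 SD from the library mean after excluding viability outliers; inactive = within 2 SD.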

Sequence of PARP1 L713F-nLuc biosensor (HCT116) (P09874 whole entry L713F, looked up): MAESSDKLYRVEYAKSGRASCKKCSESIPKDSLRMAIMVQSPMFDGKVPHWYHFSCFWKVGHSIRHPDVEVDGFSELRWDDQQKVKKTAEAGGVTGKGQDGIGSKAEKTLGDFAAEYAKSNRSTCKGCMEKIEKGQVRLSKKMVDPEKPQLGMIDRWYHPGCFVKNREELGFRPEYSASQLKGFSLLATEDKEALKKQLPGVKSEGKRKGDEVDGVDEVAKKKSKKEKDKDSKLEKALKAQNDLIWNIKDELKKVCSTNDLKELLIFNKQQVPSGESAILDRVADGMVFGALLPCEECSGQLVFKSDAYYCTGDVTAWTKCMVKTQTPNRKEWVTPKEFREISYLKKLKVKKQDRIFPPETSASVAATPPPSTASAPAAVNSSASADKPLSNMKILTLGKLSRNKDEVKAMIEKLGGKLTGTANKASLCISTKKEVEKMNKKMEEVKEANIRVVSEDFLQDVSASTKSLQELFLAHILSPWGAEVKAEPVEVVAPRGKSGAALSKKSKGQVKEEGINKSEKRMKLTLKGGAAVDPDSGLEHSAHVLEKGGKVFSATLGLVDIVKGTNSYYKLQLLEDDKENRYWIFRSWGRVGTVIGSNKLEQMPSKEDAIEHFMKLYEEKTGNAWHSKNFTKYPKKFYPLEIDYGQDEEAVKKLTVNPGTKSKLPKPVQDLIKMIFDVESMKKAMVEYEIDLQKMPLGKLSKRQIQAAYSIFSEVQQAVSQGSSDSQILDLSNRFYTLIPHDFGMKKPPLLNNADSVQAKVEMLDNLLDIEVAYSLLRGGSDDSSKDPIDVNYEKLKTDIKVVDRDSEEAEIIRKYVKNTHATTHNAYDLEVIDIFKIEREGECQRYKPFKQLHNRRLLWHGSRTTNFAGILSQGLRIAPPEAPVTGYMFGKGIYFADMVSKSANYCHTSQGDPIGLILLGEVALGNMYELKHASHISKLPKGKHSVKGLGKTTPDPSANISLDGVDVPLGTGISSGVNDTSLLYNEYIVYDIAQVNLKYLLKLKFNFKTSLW

With `Cn1cc(-c2cnn3c(N)c(Br)c([C@@H]4CCCNC4)nc23)cn1`, under setting [1], the “PARP1 L713F-nLuc/akaLuc ratio” value is 2.66.

For `N[C@@H]1[C@@H](O)[C@H](O[C@@H]2O[C@H](CO)[C@@H](O)[C@H](O)[C@H]2N)[C@@H](CO)O[C@H]1O` [Chitosan oligosaccharide], the “PARP1 L713F-nLuc/akaLuc ratio” value (stock concentration (mM; final µM = stock mM x 1): 9) was 0.65.

As for `CN1CCN(CCOc2cc(OC3CCOCC3)c3c(Nc4c(Cl)ccc5c4OCO5)ncnc3c2)CC1` [Saracatinib (AZD0530)], the “PARP1 L713F-nLuc/akaLuc ratio” value under setting [2] was 0.92.

Consider `CN(Cc1cnc2nc(N)nc(N)c2n1)c1ccc(C(=O)N[C@@H](CCC(=O)O)C(=O)O)cc1` [Methotrexate], for which the “PARP1 L713F-nLuc/akaLuc ratio” value under setting [2] was 0.755.

Turning to `Cc1cc(Nc2nc(CC3(C(=O)O)CCN(C(=O)c4cccc(Cl)c4Cl)CC3)ccc2F)n[nH]1`, under setting [2], the “PARP1 L713F-nLuc/akaLuc ratio” value is 1.6.

For `N#Cc1ccc(C(c2ccc(C#N)cc2)n2cncn2)cc1` [Letrozole], the “PARP1 L713F-nLuc/akaLuc ratio” value under setting [2] is 1.4.

Consider `COc1cc2/c(=N/c3ccc(Br)cc3F)nc[nH]c2cc1OCC1CCN(C)CC1` [Vandetanib (ZD6474)], for which, under setting [1], the “PARP1 L713F-nLuc/akaLuc ratio” value was 0.748.

In the case of `COc1cc(-c2cn(C)c(=O)c3cnccc23)cc(OC)c1CN1CCN(CCCCCOc2cc(-c3scnc3C)ccc2CNC(=O)[C@@H]2C[C@@H](O)CN2C(=O)[C@@H](NC(=O)C2(F)CC2)C(C)(C)C)CC1`, the “PARP1 L713F-nLuc/akaLuc ratio” value under setting [2] was 0.634.

For `CO[C@H]1C[C@@H]2CC[C@@H](C)[C@@](O)(O2)C(=O)C(=O)N2CCCC[C@H]2C(=O)O[C@H]([C@H](C)C[C@@H]2CC[C@@H](OC(=O)C(C)(CO)CO)[C@H](OC)C2)CC(=O)[C@H](C)/C=C(\C)[C@@H](O)[C@@H](OC)C(=O)[C@H](C)C[C@H](C)/C=C/C=C/C=C/1C`, the “PARP1 L713F-nLuc/akaLuc ratio” value under setting [2] was 0.565.

As for `N#CC[C@H](C1CCCC1)n1cc(-c2ncnc3[nH]ccc23)cn1` [Ruxolitinib], under setting [2], the “PARP1 L713F-nLuc/akaLuc ratio” value is 0.544.

Turning to `CCN(CCO)CCCOc1ccc2c(Nc3cc(CC(=O)Nc4cccc(F)c4)[nH]n3)ncnc2c1` [Barasertib-HQPA], under setting [2], the “PARP1 L713F-nLuc/akaLuc ratio” value was 0.878.

With `CCCCCCCCCCCCCC(=S)NCCCC[C@H](NC(=O)OCc1ccccc1)C(=O)Nc1ccccc1` [Thiomyristoyl], the “PARP1 L713F-nLuc/akaLuc ratio” value under setting [2] is 1.08.

For `O=C(NN=Cc1c(O)ccc2ccccc12)c1ccncc1`, the “PARP1 L713F-nLuc/akaLuc ratio” value under setting [2] was 0.653.

For the compound `CCOc1cccc2c1N[C@@H](c1ccc(C(=O)O)cc1)[C@H]1CC=C[C@@H]21` [LIN28 inhibitor LI71], the “PARP1 L713F-nLuc/akaLuc ratio” value under setting [2] is 0.616.

Take `CCOc1ccn(-c2ccc(F)cc2)c(=O)c1C(=O)Nc1ccc(Oc2ccnc(N)c2Cl)c(F)c1`: under setting [2], the “PARP1 L713F-nLuc/akaLuc ratio” value is 1.

With `Cc1ccc(C(=O)Nc2ccc(S(=O)(=O)O)c3cc(S(=O)(=O)O)cc(S(=O)(=O)O)c23)cc1NC(=O)c1cccc(NC(=O)Nc2cccc(C(=O)Nc3cc(C(=O)Nc4ccc(S(=O)(=O)O)c5cc(S(=O)(=O)O)cc(S(=O)(=O)O)c45)ccc3C)c2)c1` [Suramin (sodium salt)], the “PARP1 L713F-nLuc/akaLuc ratio” value under setting [2] was 0.738.

With `COc1cc(/C=C/C(=O)CC(=O)/C=C/c2ccc(O)c(OC)c2)ccc1O` [Curcumin], under setting [2], the “PARP1 L713F-nLuc/akaLuc ratio” value is 1.12.

Regarding `Cn1cccc1/C=C1\C(=O)NC(=O)c2ccccc21`, under setting [2], the “PARP1 L713F-nLuc/akaLuc ratio” value was 3.34 (active).

Take `CC[C@H](NC(=O)[C@H](C)NC)C(=O)N1C[C@@H](O)C[C@H]1Cc1c(-c2[nH]c3cc(F)ccc3c2C[C@@H]2C[C@H](O)CN2C(=O)[C@H](CC)NC(=O)[C@H](C)NC)[nH]c2cc(F)ccc12` [Birinapant]: the “PARP1 L713F-nLuc/akaLuc ratio” value under setting [2] is 0.946.

Regarding `COCCOc1cnc2ccn([C@H](C)c3nnc4c(F)cc(-c5cnn(C)c5)cn34)c(=O)c2c1`, the “PARP1 L713F-nLuc/akaLuc ratio” value under setting [2] was 0.857.

`CC(C)N(C[C@H]1O[C@@H](n2cnc3c(N)ncnc32)[C@H](O)[C@@H]1O)[C@H]1C[C@@H](CCc2nc3cc(C(C)(C)C)ccc3[nH]2)C1` [Pinometostat]: the “PARP1 L713F-nLuc/akaLuc ratio” value under setting [2] was 0.649.

Consider `NC(=O)c1ncn(C2OC(CO)C(O)C2O)c1N` (stereo unspecified) [AICAR (phosphate)], for which the “PARP1 L713F-nLuc/akaLuc ratio” value under setting [2] was 1.04.

For `Cc1ncc(Cl)cc1NCc1ccc(C(=O)N[C@@H](CC2CCCC2)C(=O)NC2CC2)s1`, the “PARP1 L713F-nLuc/akaLuc ratio” value under setting [2] is 0.585.

For `O=C(O)CC[C@H]1CC[C@@](c2cc(F)ccc2F)(S(=O)(=O)c2ccc(Cl)cc2)CC1`, the “PARP1 L713F-nLuc/akaLuc ratio” value under setting [2] was 0.688.

Consider `CC(O)c1cc(C(=O)N[C@@H](C)Cn2ccc(-c3ccc(C#N)c(Cl)c3)n2)n[nH]1` (stereo partly specified) [Darolutamide (ODM-201)], for which, under setting [2], the “PARP1 L713F-nLuc/akaLuc ratio” value is 0.613.

For `Nc1nc2cc(CC[C@H]3C[C@@H](n4ccc5c(N)ncnc54)[C@H](O)[C@@H]3O)ccc2cc1Br`, the “PARP1 L713F-nLuc/akaLuc ratio” value under setting [2] was 0.465.
